Data published in PubChem BioAssay (Tox21).
Results filed as inconclusive are left out. Entries that show only a call come without a potency. Activity calls are given as the source filed them. The call rests on the fitted dose curve; in most records, active means well fitted activation curve with a large enough effect in the signal ratio in the repeat runs (not every such curve was filed as active); inconclusive means weak or mixed curves, or effect the other way; inactive means no such curve, though single readings can be large or run the other way; the % refers to the signal ratio.

assay: qHTS assay for small molecule agonists of the antioxidant response element (ARE) signaling pathway (AID 743202); conditions: HepG2 ARE-bla reporter, beta-lactamase FRET, 16 h; series mostly up to 73.3 µM
Text: U.S. Tox21 Program National Center for Advancing Translational Sciences [NCATS] NIH Chemical Genomics Center [NCGC] U.S. Environmental Protection Agency [EPA] National Institutes of Environmental Health Sciences [NIEHS] National Toxicology Program [NTP] U.S. Food and Drug Administration [FDA] Tox21 Assay Overview: Oxidative stress has been implicated in the pathogenesis of a variety of diseases ranging from cancer to neurodegeneration. The antioxidant response element (ARE) signaling pathway plays an important role in the amelioration of oxidative stress. The CellSensor ARE-bla HepG2 cell line (Invitrogen) can be used for analyzing the Nrf2/antioxidant response signaling pathway. Nrf2 (NF-E2-related factor 2) and Nrf1 are transcription factors that bind to AREs and activate these genes. The CellSensor ARE-bla Hep G2 cell line contains a beta-lactamase reporter gene under control of the Antioxidant Response Element (ARE) stably integrated into HepG2 cells. The activation of the report gene under culture conditions can be detected by fluorescence intensity. This cell line has been used to screen the Tox21 10K compound library to identify agonists that induce oxidative stress.
Tox21 Assay Protocol Summary: The ARE-bla cells were dispensed at 2,000 cells/5 ul/well in 1536-well black wall/clear bottom plates using a Multidrop dispenser. After the assay plates were incubated at a 37 C/5% CO2 incubator for 5 hours, 23 nL of compounds dissolved in DMSO, positive controls or DMSO only was transferred to the assay plate by a pin tool. The plates were incubated at 37 C for 16 hours. After 1 uL of LiveBLAzer B/G FRET substrate was added using a Flying Reagent Dispenser, the plates were incubated at room temperature for 2 hours, and fluorescence intensity was measured by an Envision plate reader.
Potency means the concentration at half of the fitted maximal effect.

Row | SMILES | Potency
1 | COc1ccc(COC=O)cc1 | inactive
2 | CC(C)(C)N(CCO)CCO | inactive
3 | CCC(C)OC(=O)N1CCCCC1CCO (stereo not given) | inactive
4 | CCCCCCOC(=O)CC(CC(=O)OCCCCCC)(OC(=O)CCC)C(=O)OCCCCCC | inactive
5 | CC(=O)c1ccc(C)cc1 | inactive
6 | C=C(C)[C@H]1CC=C(C)CC1 | inactive
7 | NC1CCN(c2cccc(Cl)n2)CC1 | inactive
8 | CCCC(C)C(=O)O (stereo not given) | inactive
9 | CC(=O)CCc1ccc(O)cc1 | inactive
10 | Nc1ncnc2c1ncn2Cc1c(F)cccc1Cl | inactive
11 | Cc1cc(C)c(NC(=O)CN(CC(=O)O)CC(=O)O)c(C)c1Br | inactive
12 | CNC(=O)c1c(I)c(NC(=O)CCCCC(=O)Nc2c(I)c(C(=O)O)c(I)c(C(=O)NC)c2I)c(I)c(C(=O)O)c1I | inactive
13 | NS(=O)(=O)c1cc2c(cc1C(F)(F)F)NC(Cc1ccccc1)NS2(=O)=O (stereo not given) | inactive
14 | NC(N)=NS(=O)(=O)c1ccc(N)cc1 | inactive
15 | O=C(O)/C=C/c1ccc(/C=C/C(=O)O)cc1 | inactive
16 | CC(=O)OC(C)(C)C | inactive
17 | CO | inactive
18 | COC(=O)c1ccc(C(=O)OC)c(C(=O)OC)c1 | inactive
19 | O=C(O)C(O)[C@H](O)[C@@H](O)[C@H](O)[C@H](O)CO (stereo not given in full) | inactive
20 | CCCC(C)CO (stereo not given) | inactive

Row | SMILES | Potency
21 | [O-][N+](=Nc1ccccc1)c1ccccc1 | 6.86 µM (active)
22 | CC(O)CN(CCCN(C)C)CCCN(C)C (stereo not given) | inactive
23 | CCN(CC)S(=O)(=O)c1ccc(C(=O)O)cc1 | inactive
24 | COC(=O)[C@H]1[C@H]2C[C@@H]3c4[nH]c5cc(OC)ccc5c4CCN3C[C@H]2C[C@@H](OC(=O)COc2ccc(OC)cc2)[C@@H]1OC | inactive
25 | C1=C\CC/C=C\CC/C=C\CC/1 | inactive
26 | NC(=O)c1ncn([C@@H]2O[C@H](CO)[C@@H](O)[C@H]2O)c1N | inactive
27 | CCN1CCCC1CNC(=O)c1cc(S(N)(=O)=O)ccc1OC (stereo not given) | inactive
28 | CCCCCCCCCCCCCCCCCCOCC(O)CO (stereo not given) | inactive
29 | N#CC1(O)CCCCC1 | inactive
30 | C1CCCCCCCCCCC1 | inactive
31 | CC(C)(C)OC(=O)N1C[C@@H](F)C[C@H]1C(=O)O | inactive
32 | Nc1ccn(C2CO[C@H](CO)O2)c(=O)n1 (stereo not given in full) | inactive
33 | N[C@@H](CS)C(=O)O | inactive
34 | CC(C)c1cccc(C(C)C)c1N | inactive
35 | Cc1c(F)cc2c(=O)c(C(=O)O)cn3c2c1CCC3C (stereo not given) | inactive
36 | O=C(O)C1CCC1 | inactive
37 | CCCCCCCCCCCCCCCCCC(=O)OCCCCCCCCCCCCCC(C)C | inactive
38 | CC12CCC(CC1=O)C2(C)C (stereo not given) | inactive
39 | Cc1ccccc1C(=O)O | inactive
40 | Cc1nccn1CC1CCc2c(c3ccccc3n2C)C1=O (stereo not given) | inactive
